Results filed as inconclusive are left out. Active and inactive are the calls of the source. Unless noted, calls follow the shape of the dose curve; as a rule, active = well fitted curve in the direction sought with a large enough effect in the repeat runs; inconclusive = weak or mixed curves; inactive = no such curve, though single readings can be large; an effect the other way counts as inactive or inconclusive.
Legend:
[1] = qHTS assay to identify small molecule agonists of the TGF-beta/Smad signaling pathway - cell viability counter screen (AID 1346829); also: top concentration of the series differs between compounds; nearly all actives have a fitted effect of over 45% in size
How it was run: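 Same-well cytotoxicity: CellTiter-Glo added after the 2 hr room-temperature beta-lactamase substrate step, luminescence measured 30 min later; cells had 5 hr of compound at 37 C.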

[2] = qHTS assay to identify small molecule agonists of the TGF-beta/Smad signaling pathway (AID 1346859; active = well fitted activation curve with a large enough effect in the signal ratio in the repeat runs, not every such curve was filed as active; the % refers to the signal ratio; also: series mostly up to about 77 µM)
How it was run: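 Screening used HEK 293T SBE-bla cells at 4,000/well. Test agents: 5 hr, 37 C. Detection: FRET substrate, 2 hr RT, then excitation 405 nm with emissions at 460 and 530 nm.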

[3] = target: Thyrotropin-releasing hormone receptor (Homo sapiens) (UniProt P34981); assay: qHTS assay to identify small molecule antagonists of the thyrotropin-releasing hormone receptor (TRHR) signaling pathway (AID 1346877; active = well fitted inhibition curve with a large enough effect in the repeat runs, not every such curve was filed as active; also: series mostly up to about 51 µM)
How it was run: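 TRHR-expressing HEK293 cells were seeded, cultured 18 h at 37 °C, then loaded with calcium dye for 2 h. Compounds were pre-incubated 5 min at room temperature before 1 nM TRH (final) was added, and kinetic fluorescence was recorded for 3 min.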

[4] = target: Thyrotropin-releasing hormone receptor (Homo sapiens) (UniProt P34981); assay: qHTS assay to identify small molecule agonists of the thyrotropin-releasing hormone receptor (TRHR) signaling pathway (AID 1346891; calls by dose curve; also: series mostly up to about 58 µM)
How it was run: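 Readout was intracellular calcium fluorescence in TRHR-Hek293 cells. Cells were incubated 18 h, dye-loaded 2 h at 37 °C, and treated with compound in agonist mode.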

[5] = Human pregnane X receptor (PXR) small molecule agonists, qHTS cell viability counter screen (AID 1346977); also: nearly all actives have a fitted effect of over 50% in size
How it was run: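 In each well, the PXR reporter HepG2 line was checked for viability: CellTiter-Fluor reagent added 23hr post-dosing, fluorescence read after 1hr incubation at 37C.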

[6] = Caspase-3/7 induction in HepG2 cells by small molecules, qHTS assay (AID 1346978); also: nearly all actives have a fitted effect of over 15% in size
How it was run: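 Wild-type HepG2 cells (2,000/well) were settled 5 h at 37 C, 5% CO2, then exposed to compounds in DMSO for 17 h. Caspase-3/7 activity was read by luminescence 30 min after adding Caspase-Glo 3/7 reagent at room temperature.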

[7] = Caspase-3/7 induction in CHO-K1 cells by small molecules, qHTS cell viability counter screen (AID 1346979); also: nearly all actives have a fitted effect of over 35% in size; also: potency is read from the fitted curve at half-maximal effect
How it was run: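 Following a 5hr settling period, CHO-K1 cells at 1,500 per well received DMSO-dissolved compounds. Cell viability was quantified 16hr later by CellTiter-Fluor fluorescence, measured after 1hr with reagent at 37C.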

[8] = Caspase-3/7 induction in CHO-K1 cells by small molecules, qHTS assay (AID 1346980); also: nearly all actives have a fitted effect of over 15% in size
How it was run: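 Wild-type cells were seeded at 1,500 per well and settled 5 hr at 37 C, 5% CO2, then exposed to DMSO-dissolved compounds for 17 hr. Caspase-Glo 3/7 reagent was added, and luminescence was read after 30min at room temperature.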

[9] = Caspase-3/7 induction in HepG2 cells by small molecules, qHTS cell viability counter screen (AID 1346981); also: series mostly up to about 92 µM; nearly all actives have a fitted effect of over 30% in size
How it was run: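 Wild-type HepG2 cells (2,000/well) were allowed to settle for 5 hr at 37 C, 5% CO2, then dosed with compounds in DMSO by pin transfer. After 16 hr at 37 C, CellTiter-Fluor was added and fluorescence read 1 hr later.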

[10] = target: Nuclear receptor subfamily 1 group I member 2 (Homo sapiens) (UniProt O75469); assay: Human pregnane X receptor (PXR) small molecule agonists, qHTS assay (AID 1346982); also: nearly all actives have a fitted effect of over 35% in size; also: potency is read from the fitted curve at half-maximal effect
How it was run: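 PXR-Luc HepG2 cells (CYP3A4 promoter-driven luciferase) were seeded in medium with 5% charcoal-stripped FBS, left 5 hr at 37 C, then exposed to compounds in DMSO for 24 hr. Luminescence was read after ONE-Glo addition.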
% is scaled to controls: 0 for no effect and ±100 for the full control effect.

Sequence of Thyrotropin-releasing hormone receptor (Homo sapiens) (P34981 whole entry, looked up): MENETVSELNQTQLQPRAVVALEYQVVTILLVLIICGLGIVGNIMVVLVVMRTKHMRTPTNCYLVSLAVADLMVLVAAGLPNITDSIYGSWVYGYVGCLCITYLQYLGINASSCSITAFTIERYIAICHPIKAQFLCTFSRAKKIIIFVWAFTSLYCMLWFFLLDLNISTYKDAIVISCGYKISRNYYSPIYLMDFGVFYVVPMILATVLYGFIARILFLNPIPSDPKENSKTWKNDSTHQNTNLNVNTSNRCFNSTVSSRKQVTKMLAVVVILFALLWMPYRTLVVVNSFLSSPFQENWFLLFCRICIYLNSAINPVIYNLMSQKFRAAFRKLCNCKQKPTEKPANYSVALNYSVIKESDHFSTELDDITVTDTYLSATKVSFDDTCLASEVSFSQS
Sequence of Nuclear receptor subfamily 1 group I member 2 (Homo sapiens) (O75469 whole entry, looked up): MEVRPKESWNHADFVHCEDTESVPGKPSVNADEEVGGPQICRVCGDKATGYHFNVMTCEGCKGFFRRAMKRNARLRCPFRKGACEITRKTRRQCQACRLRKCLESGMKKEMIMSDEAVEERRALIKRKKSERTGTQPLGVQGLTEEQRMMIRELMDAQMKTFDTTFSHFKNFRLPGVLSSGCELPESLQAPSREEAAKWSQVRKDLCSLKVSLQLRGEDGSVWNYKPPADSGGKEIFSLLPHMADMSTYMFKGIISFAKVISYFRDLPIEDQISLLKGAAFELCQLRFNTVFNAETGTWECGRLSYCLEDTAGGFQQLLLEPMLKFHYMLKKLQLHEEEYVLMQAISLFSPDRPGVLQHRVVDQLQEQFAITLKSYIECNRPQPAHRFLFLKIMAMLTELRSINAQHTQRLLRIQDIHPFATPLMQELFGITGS

CCCCC(CC)CNC(=O)CC(C)OC(=O)CCC(=O)O (stereo unspecified)
inactive: outcome [1] | outcome [2] | outcome [3] | outcome [4] | Potency [5] | outcome [6] | Potency [7] | outcome [8] | Potency [9] | Potency [10]

C[CH2][Ge]([Cl])([CH2]C)[CH2]C
inactive: outcome [1] | outcome [2] | outcome [3] | outcome [4] | Potency [5] | outcome [6] | Potency [7] | outcome [8] | Potency [9] | Potency [10]

C=CCOCC(CO)(COCC=C)COCC=C
inactive: outcome [1] | outcome [2] | outcome [3] | outcome [4] | Potency [5] | outcome [6] | outcome [8] | Potency [9]

BrC/C=C/CBr
inactive: activity change, negative = cytotoxicity [1] 11.2% [at 15.8 µM] | activation [2] 1.06% [at 15.8 µM] | activity, negative = inhibition [3] 0.461% [at 10.5 µM] | activation [4] 0.238% [at 11.8 µM] | activity change, negative = cytotoxicity [5] 5.06% [at 19 µM] | caspase activation [6] -0.853% [at 19 µM] | activity change, negative = cytotoxicity [7] 8.86% [at 19 µM] | caspase-3/7 activation [8] 0.312% [at 19 µM] | activity change, negative = cytotoxicity [9] -3.88% [at 19 µM] | activation [10] -6.32% [at 19 µM]

C1=C\CC/C=C\CC/1
inactive: outcome [1] | outcome [2] | outcome [3] | outcome [4] | Potency [5] | outcome [6] | Potency [7] | outcome [8] | Potency [9] | Potency [10]

CCCCCN(CCCOC)C(=O)C(CCC(=O)O)NC(=O)c1ccc(Cl)c(Cl)c1 (stereo unspecified)
inactive: outcome [1] | outcome [2] | outcome [3] | outcome [4] | Potency [5] | outcome [6] | outcome [8] | Potency [9] | Potency [10]

C=CCOCC(O)CCl (stereo unspecified)
inactive: outcome [1] | outcome [2] | outcome [3] | outcome [4] | Potency [5] | outcome [6] | Potency [7] | outcome [8] | Potency [9] | Potency [10]

Oc1ccccc1Cc1ccccc1O
inactive: outcome [1] | outcome [2] | outcome [3] | outcome [4] | Potency [5] | outcome [6] | Potency [7] | outcome [8] | Potency [9]
active: Potency [10] 61.1 µM

C[Si]1(C)N[Si](C)(C)N[Si](C)(C)N1
inactive: outcome [1] | outcome [2] | outcome [3] | outcome [4] | Potency [5] | outcome [6] | Potency [7] | outcome [8] | Potency [9] | Potency [10]

CO/N=C(/C(=O)N[C@@H]1C(=O)N2C(C(=O)O)=C(Cn3nnc(C)n3)CS[C@H]12)c1csc(N)n1
inactive: outcome [1] | outcome [2] | outcome [3] | outcome [4] | Potency [5] | outcome [6] | Potency [7] | outcome [8] | Potency [9] | Potency [10]

CCN(Cc1cccc(S(=O)(=O)O)c1)c1ccccc1
inactive: outcome [1] | outcome [2] | outcome [3] | outcome [4] | Potency [5] | outcome [6] | Potency [7] | outcome [8] | Potency [9] | Potency [10]

Nc1cc(S(=O)(=O)O)ccc1S(=O)(=O)O
inactive: outcome [1] | outcome [2] | outcome [3] | outcome [4] | Potency [5] | outcome [6] | Potency [7] | outcome [8] | Potency [9] | Potency [10]

C=C(C)C(=O)OC1CC(C)CC(C)(C)C1 (stereo unspecified)
inactive: outcome [1] | outcome [2] | outcome [3] | outcome [4] | Potency [5] | outcome [6] | Potency [7] | outcome [8] | Potency [9] | Potency [10]

Cc1ccccc1C(=O)N1CC/C(=N\OS(=O)(=O)O)c2ccc(Cl)cc21
inactive: outcome [1] | outcome [2] | outcome [3] | outcome [4] | outcome [6] | Potency [7] | outcome [8] | Potency [9] | Potency [10]

O=C(c1ccc2c(c1)C(=O)OC2=O)c1ccc2c(c1)C(=O)OC2=O
inactive: outcome [1] | outcome [2] | outcome [3] | outcome [4] | outcome [6] | Potency [7] | outcome [8] | Potency [9] | Potency [10]

CC(=O)N1CCN(c2ccc(O)cc2)CC1
inactive: outcome [1] | outcome [2] | outcome [3] | outcome [4] | Potency [5] | outcome [6] | outcome [8] | Potency [9] | Potency [10]

CC(=O)Nc1ccc(C)cc1
inactive: outcome [1] | outcome [2] | outcome [3] | outcome [4] | Potency [5] | Potency [7] | outcome [8] | Potency [9] | Potency [10]

C=CCOc1cc(Cl)ccc1C(=O)NCCN(CC)CC
inactive: outcome [1] | outcome [2] | outcome [3] | outcome [4] | Potency [5] | outcome [6] | outcome [8] | Potency [9] | Potency [10]

CCOC(=O)C(=O)c1csc(NC=O)n1
inactive: outcome [1] | outcome [2] | outcome [3] | outcome [4] | Potency [5] | outcome [6] | outcome [8] | Potency [9] | Potency [10]

CCCCC(=O)N(C)C
inactive: outcome [1] | outcome [2] | outcome [3] | outcome [4] | Potency [5] | Potency [7] | outcome [8] | Potency [9] | Potency [10]

Cc1cc(O)c2c(c1)C(=O)c1cccc(O)c1C2=O
active: Potency [7] 29.9 µM
inactive: outcome [1] | outcome [2] | outcome [3] | outcome [4] | outcome [6] | outcome [8] | Potency [9]

CN(C)CCOCCN(C)CCO
inactive: outcome [1] | outcome [2] | outcome [3] | outcome [4] | Potency [5] | Potency [7] | outcome [8] | Potency [9] | Potency [10]

C=COCCOCCOC=C
inactive: outcome [1] | outcome [2] | outcome [3] | outcome [4] | outcome [6] | Potency [7] | outcome [8] | Potency [9] | Potency [10]

CCCCCCCCC(=O)OCC
inactive: outcome [1] | outcome [2] | outcome [3] | outcome [4] | outcome [6] | Potency [7] | outcome [8] | Potency [10]

F[Si-2](F)(F)(F)(F)F
inactive: outcome [1] | outcome [2] | outcome [3] | outcome [4] | outcome [6] | Potency [7] | outcome [8] | Potency [9]

O=CN1CCOCC1
inactive: outcome [1] | outcome [2] | outcome [3] | outcome [4] | Potency [5] | outcome [6] | outcome [8] | Potency [9] | Potency [10]

From PubChem BioAssay (Tox21)
